Paper PMC4081100, “A DNA-binding-site landscape and regulatory network analysis for NAC transcription factors in Arabidopsis thaliana”

These sequences were tested against GST-WRKY1(266-371) (Arabidopsis thaliana, UniProt Q9SI37 266-371) (assay: universal protein binding microarray (PBM); transcription factors of Arabidopsis thaliana; high values mean tight binding). Conditions: protein: recombinant; tags: GST; dsDNA, one strand shown.
Procedure, shortened: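 For zinc-finger proteins, zinc acetate was added while GST-tagged NAC-domain, full-length or DNA-binding-domain proteins were induced in cells. Purification used glutathione–Sepharose 4B, and quantification used A280 or anti-GST western blot. Custom all-10-mer Agilent 4 × 180K arrays, made double-stranded by primer extension, each received a protein at 200 to 500 nM final in duplicate. Scoring covered gapped and ungapped 8-mers, with binding given as the normalised enrichment score (E-score).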

Chain of GST-WRKY1(266-371) (Q9SI37 266-371): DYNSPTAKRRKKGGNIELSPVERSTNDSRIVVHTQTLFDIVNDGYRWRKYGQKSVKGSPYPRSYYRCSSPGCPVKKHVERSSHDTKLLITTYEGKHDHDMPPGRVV

Sequence | binding signal [E-score]
ACCAGTCA | 0.421
AGGGTCAG | 0.403
ACAGGTCA | 0.443
GCTTTGAC | 0.466
ACGACCAG | 0.403
CTATGACC | 0.412
GTCAGCGA | 0.43
CGAGTCAA | 0.477
CCGAGTCA | 0.409
GCTGACCC | 0.444
AACGGTCA | 0.435
TCGAGTCA | 0.417
AGTGGTCA | 0.436
AGTCAGCC | 0.415
CGATGACC | 0.414
CTGACCCA | 0.401
CTGACCAA | 0.427
GTCTTTGA | 0.411
CGATTGAC | 0.443

Sequence | binding signal [E-score]
AGTCAGCA | 0.432
CGGGTCAG | 0.408
GCTGACTA | 0.417
GACGGTCA | 0.462
TGACCCAA | 0.419
GGGGGTCA | 0.423
CTGACCGA | 0.439
GTGGACCA | 0.418
CAAGGTCA | 0.425
GAGGTCAA | 0.485
GCTTGACC | 0.482
CTTGGTCA | 0.429
CCGGGTCA | 0.443
GACCAGTC | 0.406
CAGGTCAG | 0.418
TCTGACCA | 0.456
CGGGTCAA | 0.487
AGTCAACC | 0.486
GTCAAGGA | 0.455
